Screening results as filed in PubChem.
Shiga toxin inh: Shiga toxin inhibition. actives 9.2% (n = 290,000). Vero cells, Shiga toxin protein synthesis inhibition reporter. inhibition, % at 38.7 µM; in the data active = inhibition mostly above about 28%, no sharp cut-off; inactive = mostly below about 43%; note: 0% is about no effect
RE007 growth inh: less growth of the S. pombe RE007 Vpr strain | Potency, µM (series often up to 92.2 µM), inactives show top-dose activity change, negative = less growth, actives largely listed as inhibitors | actives 0.21% (n = 360,000) | S. pombe RE007 Vpr strain, BacTiter-Glo ATP luminescence, 24 h; active = well fitted falling curve with a large enough effect; inconclusive = small, poorly fitted or top-dose-only effect; inactive = no such curve, though single readings can be large or run the other way; note: potency is the fitted concentration of half-maximal effect; % is set by controls: 0 for no effect and ±100 for the full control effect; nearly all actives have a fitted effect of over 50% in size
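Fission yeast strain RE007, carrying one chromosomally integrated HIV-1 vpr copy, was seeded at OD 0.01 in PMG+AL medium with 23 nL pinned compound. After 24 h at 30 °C and 99% humidity, viability was read by BacTiter-Glo luminescence.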
Cycloheximide cs: affects cycloheximide protein synthesis inhibition readout, counter-screen; cell reporter, cycloheximide protein synthesis inhibition counterscreen; max response, %; actives 12% (n = 300,000); AID 2314; in the data active = max response mostly above about 13%, no sharp cut-off; inactive = mostly below about 14%; note: read at 38.3 µM for the half of the compounds with a filed dose; 0% is about no effect
Tb PYK inh: T. brucei pyruvate kinase inhibition | Potency, µM (titrated, usually from 76.8 µM), inactives show at the highest dose activity, negative = inhibition, hits mostly inhibitors | actives 0.12% (n = 410,000) | Q57TT1 | AID 624173 | TbPYK enzyme, Kinase-Glo Plus ATP luminescence, 45 min; note: potency is the fitted concentration of half-maximal effect; % is set by controls: 0 for no effect and ±100 for the full control effect; nearly all actives have a fitted effect of over 50% in size
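Luminescence from Kinase-Glo Plus, added after a 45-minute room-temperature reaction, served as the end-point read-out. The enzyme and substrate were preincubated with compound before ADP (130 uM final) initiated turnover. Concentration-effect curves came from normalized qHTS data.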
LmPK inh: blocks Leishmania mexicana pyruvate kinase activity; actives 0.37% (n = 290,000); purified LmPK, Kinase-Glo ATP luminescence, 1 h; Potency, µM (doses to about 57.5 µM), for the others: at the top dose activity change, negative = inhibition, hits mostly inhibitors; AID 1721; note: potency is the fitted concentration of half-maximal effect; % is set by controls: 0 for no effect and ±100 for the full control effect
Target sequence (Q27686 whole entry, looked up): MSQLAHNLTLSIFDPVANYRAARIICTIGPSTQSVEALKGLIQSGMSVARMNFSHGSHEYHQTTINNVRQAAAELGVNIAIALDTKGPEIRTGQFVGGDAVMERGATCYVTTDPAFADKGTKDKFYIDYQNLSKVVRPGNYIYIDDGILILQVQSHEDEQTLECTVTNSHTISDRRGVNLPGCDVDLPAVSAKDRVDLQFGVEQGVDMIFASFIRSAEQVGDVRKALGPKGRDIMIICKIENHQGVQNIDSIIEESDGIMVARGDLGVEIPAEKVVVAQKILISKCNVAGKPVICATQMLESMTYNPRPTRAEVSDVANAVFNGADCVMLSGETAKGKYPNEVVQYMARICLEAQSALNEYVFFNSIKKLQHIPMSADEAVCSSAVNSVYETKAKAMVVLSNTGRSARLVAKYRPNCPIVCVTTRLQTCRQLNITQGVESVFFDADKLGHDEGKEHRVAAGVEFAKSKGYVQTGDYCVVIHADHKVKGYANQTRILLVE
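Screened at intermediate enzyme activity to detect both inhibitors and activators: LmPK at 0.1 nM, with a 0.5 nM enzyme column as activation reference. PEP 0.5 mM, ADP 0.1 mM; ATP detected by luminescence after 1 h.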
Giardia FBPA inh: Giardia lamblia aldolase inhibition. Potency, µM (series often up to 59.6 µM), for inactives: at the top dose activity, negative = inhibition, hits mostly inhibitors. AID 2451. A8B2U2. purified Giardia FBPA. actives 0.71% (n = 290,000); note: potency is the fitted concentration of half-maximal effect; % is set by controls: 0 for no effect and ±100 for the full control effect; nearly all actives have a fitted effect of over 55% in size
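Giardia FBPA (40 nM reagent) was preincubated 10 min at RT with compound (up to 57.5 uM final), then substrate plus GAPDH/TPI/NAD/arsenate coupling system with diaphorase/resazurin was added; resorufin fluorescence (525/598 nm) was read after 20 min.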
Numbers without * were called inactive; ? = inconclusive; . = no result given; + = active, no number; [ ] = dose if it differs, or a comment. Shown is part of a subset that was picked to be rich in hits. Unless noted, calls come from the whole dose curve; as a rule, active = well fitted curve in the direction sought with a large enough effect; inconclusive = small, poorly fitted or top-dose-only effect, or another doubt; inactive = no such curve, though single readings can be large; an effect the other way counts as inactive or inconclusive.

SMILES | Shiga toxin inh | RE007 growth inh | Cycloheximide cs | Tb PYK inh | LmPK inh | Giardia FBPA inh
Cc1ccsc1/C=C1\SC(N)=NC1=O | 25 | -29% | 20* | 4% | -9% | -2%
OC[C@H]1O[C@@H](n2cnc3c(NCc4ccccc4)ncnc32)[C@H](O)[C@@H]1O | . | . | . | . | . | -1%
COC(=O)C(=O)C/C(=N/Nc1ncnc2ccccc12)c1ccc(Cl)cc1 | 86* | 8% | 27* | -9% | 2% | 25%
COc1cc(C2Nc3cc(Cl)c(S(N)(=O)=O)cc3S(=O)(=O)N2)cc(OC)c1OC (stereo unspecified) | -4 | 5% | -5 | -2% | 4% | -7%
COCC(C)NC(=O)/C=C/c1ccc(OC)cc1 (stereo unspecified) | 36 | 8% | 19* | -9% | -11% | 0%
O=C(NC(=S)Nc1ccc(N2CCOCC2)cc1)c1ccco1 | 43* | . | 32* | -15% | -4% | ?
COC(=O)N1CCC2(CC1)CCN(c1ccccc1)CC2 | . | . | . | 3% | . | 6%
CCCOc1ccc(CNC(=O)CN2C(=O)c3cccnc3Oc3ccc(C)cc32)cc1 | . | . | . | -7%[15.4 µM] | . | .
Cc1cccc(C(=O)Nc2ccc(N3CC=C(c4ccccc4C)CC3)c(C(=O)O)c2)c1 | . | . | . | 1% | . | .
CC(C)(C)C(=O)Nc1cccc(C(=O)OCc2cc(=O)n3nc(C4CCCCC4)sc3n2)c1 | . | . | . | 5% | . | .
O=C(COc1cccc(Cl)c1)Nc1ccc2c(c1)CCC2 | 78* | ? | 38* | 0% | 0% | -4%
CCOC(=O)c1ccc(NC2OC(=O)c3ccccc32)cc1 (stereo unspecified) | -5 | 0% | 15* | -7% | 0% | 2%
COC(=O)C1=CO[C@@H](C)[C@@H]2CN3CCc4c([nH]c5ccccc45)[C@@H]3C[C@H]12 | 23 | . | -2 | . | . | ?
Cc1ccc2nc(-c3ccc4c(c3)OCCO4)cn2c1 | -24 | ? | -8 | -11% | 14µM* | ?
Cc1ccc(-c2ccc(SCC(=O)N3CCc4ccccc43)nn2)cc1 | -11 | . | -7 | . | 3% | 4%
Cc1ccccc1OCC(=O)Nc1cccc2nsnc12 | 2 | -10% | -2 | -7% | 3% | -5%
O=C(c1ccc(Cl)s1)N1CCc2ccccc21 | 82* | ? | 36* | -6% | -15% | 2%
CC(C)c1ccc(N=Cc2c(O)n(C3CC3)c(=S)[nH]c2=O)cc1 | 52* | -7% | 10* | -4% | 2% | 3%
Clc1cc(NCc2cccs2)ccc1N1CCOCC1 | 57* | -19% | 46* | -10% | -3% | ?
O=C(CCN1Cc2ccccc2C1)c1ccc2c(c1)OCCO2 | 37 | ? | 19* | ? | 0% | -6%
Cc1ccc(NC(=O)[C@@H](c2ccccc2)N2Cc3ccccc3C2=O)cc1F | . | . | . | -2% | . | .
Cc1ccccc1C(=O)NNC(=O)C1CC(=O)N(c2ccc3c(c2)OCCO3)C1 (stereo unspecified) | . | 35% | . | -7% | . | .
COc1ccc(N(Cc2cccs2)C(=O)COc2cc(C)c(Cl)c(C)c2)cc1 | . | . | . | 2% | . | .
O=C(CSCc1ccc(F)cc1)N1CCOCC1 | 82* | -1% | 58* | -7% | 17% | -15%
O=C(Nc1cccc([N+](=O)[O-])c1)c1cnccn1 | -38 | -14% | 2 | -15% | -4% | -3%
SMILES | Shiga toxin inh | RE007 growth inh | Cycloheximide cs | Tb PYK inh | LmPK inh | Giardia FBPA inh
CCOc1ccc(-c2nc(CCl)cs2)cc1OC | 41 | -4% | 17* | -4% | -7% | -10%
Cc1ccc(OCC(O)CN2C(=O)NC(C)(C)C2=O)cc1 (stereo unspecified) | -2 | 0% | -4 | -2% | 0% | -2%
Cc1ccc(/C=N/n2cnc3sc(C)c(C)c3c2=O)o1 | 47 | -5% | 26* | -2% | 8% | -1%
CC1CCC2C(=O)OC(CN3C(=O)c4ccccc4C3=O)CN2C1c1ccc(Br)cc1 (stereo unspecified) | . | . | . | . | . | 0%[12.9 µM]
CCC(C)N=C1Sc2nc3ccc(C)cc3cc2CN1CCOC (stereo unspecified) | -3 | 4% | 5 | ? | 13% | -16%
CCc1sc(C(=O)Nc2cccc(-n3cnnn3)c2)cc1C | . | -9% | . | 0% | . | .
COc1cc(/C=N/NC(=O)CCC(=O)Nc2ccc(C)cc2)ccc1O | -11 | 11% | 3 | -1% | 0% | 3%
Cc1cc(C)nc(NC(=O)/C=C/c2cccs2)c1 | 108 | 11% | 19 | -9% | -10% | 0%
CC(=O)Nc1nc(-c2ccc([N+](=O)[O-])cc2)cs1 | 54 | -3% | 9 | 0% | 0% | -3%
COc1cccc(C(=O)Nc2ccc3c(c2)n(C)c(=O)n3C)c1 | 7 | 1% | 10 | -4% | 0% | -7%
CC(C)CN(CCCNC(=O)c1cc(=O)[nH]c2ccc(S(=O)(=O)N3CCCCCC3)cc12)CC(C)C | . | . | . | 0% | . | .
O=C(CN1C(=O)NC2(CCc3ccccc32)C1=O)Nc1ccc(Br)cc1F (stereo unspecified) | . | 15% | . | 3% | . | .
CCOc1ccc(NC(=O)c2cccc(OC(=S)N3CCC(C)CC3)c2)cc1 | 35 | 1% | 17* | 3% | 0% | 2%
Cc1cccc(OC(=O)c2cc(-c3ccc4c(c3)OCCO4)on2)c1C | . | . | . | -4% | . | .
CC(=O)Nc1ccc(-c2ccnc3c2CC(C(=O)NCc2ccccc2)O3)cc1 (stereo unspecified) | . | -7%[18.4 µM] | . | -2% | . | .
C=CC(C)N1C(=O)S/C(=C\c2ccc(N3CCOCC3)cc2C)C1=O (stereo unspecified) | -8 | -3% | 17* | -2% | -3% | -4%
O=C(N/N=C/c1ccc(-c2ccccc2[N+](=O)[O-])o1)c1cccnc1 | 6 | -5% | 16* | 4% | -10% | ?
CC(=O)Nc1ccc(OS(=O)(=O)c2ccc(Cl)cc2)cc1 | 40* | 8% | 12 | 4% | 1% | 1%
O=C(Nc1nccs1)c1cccc(N2C(=O)C3C4C=CC(C4)C3C2=O)c1 (stereo unspecified) | -3 | -25% | -4 | 11% | -1% | -1%
COc1ccc(-n2cc(C(=O)c3ccccc3O)cn2)cc1 | 40 | ? | 18 | -12% | -21% | -8%
COC(=O)Cc1nc(NC(=O)c2cccs2)sc1C | 54* | -4% | 35* | 9% | 0% | 22%
Cn1cnnc1SCC(=O)c1ccc2c(c1)OCCO2 | 49* | 9% | 14 | -2% | 5% | -7%
COc1cc(NC(=S)Nc2ccc3c(c2)OCCO3)cc(OC)c1OC | 69* | 11% | 32* | 1% | -3% | -9%
